# Compound activity deposited in PubChem BioAssay by National Center for Advancing Translational Sciences (NCATS).
# PI5P4Ka inh = qHTS for Inhibitors of phosphatidylinositol 5-phosphate 4-kinase (PI5P4K); PI5P4Kalpha enzyme, ADP-Glo luminescence, 60 min; hits give low values; AID 652105, 2013; hit rate 1.2% among 330,000; max response, %; Phosphatidylinositol 5-phosphate 4-kinase type-2 alpha (Homo sapiens), P48426; active = max response of -50% or lower; inconclusive = between -30% and -50%; inactive = -30% or higher; note: value at the top dose of about 77 µM; % is set by controls: 0 for no effect and ±100 for the full control effect
# Target sequence (P48426 whole entry, looked up): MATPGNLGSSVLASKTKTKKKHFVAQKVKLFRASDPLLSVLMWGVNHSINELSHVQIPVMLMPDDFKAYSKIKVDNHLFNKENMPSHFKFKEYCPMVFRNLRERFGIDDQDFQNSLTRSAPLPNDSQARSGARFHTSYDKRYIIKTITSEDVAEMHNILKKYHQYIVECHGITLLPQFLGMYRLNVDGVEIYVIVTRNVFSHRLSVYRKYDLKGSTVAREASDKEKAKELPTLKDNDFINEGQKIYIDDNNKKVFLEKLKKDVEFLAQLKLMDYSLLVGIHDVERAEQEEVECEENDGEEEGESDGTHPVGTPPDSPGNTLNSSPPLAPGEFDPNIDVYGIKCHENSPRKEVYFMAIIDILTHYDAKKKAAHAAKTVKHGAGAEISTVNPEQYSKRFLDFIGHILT
#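 Reactions run in 0.038 M HEPES pH 7.4, 0.28 mM EGTA, 0.1% CHAPS and 5% DMSO, with PI5P4Kalpha, substrate, compound and 5 microM ATP final, one hour at room temperature. Readout is ADP-Glo luminescence.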
# PLK1 PBD inh = qHTS for Inhibitors of PLK1-PDB (polo-like kinase 1 - polo-box domain): Primary Screen | Potency, µM, for the others: max response, negative = inhibition, actives largely listed as inhibitors | hit rate 2.8% among 360,000 | Plk1 PBD binding of FITC phosphopeptide, fluorescence polarization; note: potency is the fitted concentration of half-maximal effect; series mostly up to about 57 µM; % is set by controls: 0 for no effect and ±100 for the full control effect; nearly all actives have a fitted effect of over 65% in size
# JMJD2A Tudor = qHTS Assay for Inhibitors of JMJD2A-Tudor Domain | Lysine-specific demethylase 4A (Homo sapiens), O75164 | hit rate 4.4% among 390,000 | AlphaScreen JMJD2A-Tudor / H3K4me3 peptide binding | Potency, µM (series often up to 114 µM), inactives show at the highest dose activity change, negative = inhibition, hits mostly inhibitors; note: potency is the fitted concentration of half-maximal effect; % is set by controls: 0 for no effect and ±100 for the full control effect; nearly all actives have a fitted effect of over 50% in size
# G9a block = qHTS Assay for Inhibitors of Histone Lysine Methyltransferase G9a. G9a H3K9 monomethylation, AlphaScreen, 2 h. Potency, µM (highest dose often 102 µM), without a hit: at the top dose activity, negative = inhibition, usual class: inhibitors. hit rate 8.8% among 350,000; note: potency is the fitted concentration of half-maximal effect; % is set by controls: 0 for no effect and ±100 for the full control effect; nearly all actives have a fitted effect of over 75% in size
#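 Enzyme 20 nM + cpd, 15 min RT; add b-H3K9 pep 500 nM / SAM 20 uM; 2 h RT; anti-H3K9me1 Ab 0.5 ug/mL + SA donor / anti-rabbit acceptor beads 20 ug/mL each, 10 min; AlphaScreen read.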
# HP1b binding inh = HTS for Inhibitors of HP1-beta Chromodomain Interactions with Methylated Histone Tails; hit rate 0.56% among 390,000; Potency, µM (top dose mostly 114 µM), without a hit: at the highest dose activity change, negative = inhibition, actives largely listed as inhibitors; AID 540317, 2011; AlphaScreen HP1-beta / biotin-H3K9me3 peptide binding; note: potency is the fitted concentration of half-maximal effect; nearly all actives have a fitted effect of over 70% in size
# Target sequence (P83916 whole entry, looked up): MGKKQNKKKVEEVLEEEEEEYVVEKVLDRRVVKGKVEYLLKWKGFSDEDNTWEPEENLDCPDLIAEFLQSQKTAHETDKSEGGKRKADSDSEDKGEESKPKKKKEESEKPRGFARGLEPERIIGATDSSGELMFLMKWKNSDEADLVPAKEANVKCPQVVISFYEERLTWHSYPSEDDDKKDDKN
#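 HP1-beta protein (50 nM final) preincubated 30 min at room temperature with biotinylated H3(1-18)K9me3 peptide (50 nM) in PBS pH 7.4, 0.01% Tween-20, then compound added for 30 min. AlphaScreen streptavidin donor/nickel chelate acceptor beads (10 ug/mL final), 30 min dark, luminescence read.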
# BAZ2B inh = qHTS Assay for Inhibitors of BAZ2B. Bromodomain adjacent to zinc finger domain protein 2B (Homo sapiens), Q9UIF8. AlphaScreen BAZ2B-H3K14Ac peptide displacement. Potency, µM (highest dose often 114 µM), for the others: top-dose activity change, negative = inhibition, actives largely listed as inhibitors. hit rate 4.4% among 360,000. AID 504333, 2011; note: potency is the fitted concentration of half-maximal effect; % is set by controls: 0 for no effect and ±100 for the full control effect; nearly all actives have a fitted effect of over 60% in size
#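 AlphaScreen displacement: compounds (up to 110uM) incubated 30 min at room temperature with a preformed 50 nM BAZ2B/50 nM biotinylated H3K14Ac peptide complex in PBS pH 7.4 with Tween-20. Donor and acceptor beads at 10 ug/mL final added, 20 min light-protected before reading.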
# 12-hLO 8HQ R1 = Cuvette-Based Assay for Inhibitors of 12-hLO (12-human lipoxygenase): 8HQ Series - Round 1 | AID 2163, 2009 | Potency, µM, usual class: inhibitors | purified 12-hLO, cuvette UV 234 nm product formation | hit rate 60% among 35 | shares compounds with BAZ2B inh;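 active = compounds that slowed 12-hLO product formation enough to yield a measured IC50 potency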
# JMJD2E inh-1 = Inhibitors of Human Jumonji Domain Containing 2E (JMJD2E): 8HQs - Round 1 | shares compounds with BAZ2B inh | JMJD2E demethylase, FDH-coupled NADH fluorescence | Potency, µM (titrated, usually from 57 µM), without a hit: at the top dose activity, negative = inhibition, usual class: inhibitors | hit rate 89% among 130
# JMJD2E inh-2 = Confirmation qHTS Assay for Inhibitors of Human Jumonji Domain Containing 2E (JMJD2E); hit rate 93% among 140; Recombinant JMJD2E, FDH-coupled NADH fluorescence (FDH is formaldehyde dehydrogenase); shares compounds with JMJD2A Tudor; Potency, µM (series often up to 56.8 µM), inactives show at the highest dose activity change, negative = inhibition, actives largely listed as inhibitors
# FDH counter = Counterscreen for JMJD2E Inhibitors: qHTS Assay for Inhibitors of Formaldehyde Dehydrogenase (FDH); shares compounds with JMJD2A Tudor; FDH enzyme assay, NADH fluorescence kinetic; Potency, µM (highest dose often 56.7 µM), for the others: top-dose activity, negative = inhibition, actives largely listed as inhibitors; hit rate 10% among 140; AID 2680, 2010
# JMJD2E MS inh = MALDI-TOF-MS Assay for Inhibitors of Human Jumonji Domain Containing 2E (JMJD2E); recombinant JMJD2E demethylation, MALDI-TOF-MS; Potency, µM, usual class: inhibitors; hit rate 90% among 45; shares compounds with JMJD2A Tudor;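 active = compounds whose IC50 for blocking JMJD2E demethylation is below 100 µM; inconclusive = dose dependent effect but IC50 above 100 µM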
# An asterisk follows results filed as active; ? = inconclusive; . = no result given; [ ] = another dose, or the depositor's remark. This is a sample that favours compounds with a hit; in the whole collection about 12% have one here. Unless noted, calls come from the whole dose curve; as a rule, active = well fitted curve in the direction sought with a large enough effect; inconclusive = small, poorly fitted or top-dose-only effect, or another doubt; inactive = no such curve, though single readings can be large; an effect the other way counts as inactive or inconclusive.
SMILES,PI5P4Ka inh,PLK1 PBD inh,JMJD2A Tudor,G9a block,HP1b binding inh,BAZ2B inh,JMJD2E inh-1,JMJD2E inh-2,FDH counter,others
CN1CCN(c2cc(-c3cc(O)c4ncccc4c3)ccn2)CC1,.,.,25µM*,1%[12.7 µM],19%,7.9µM*,16µM*,16µM*,-9%,
Oc1cc(-c2cccnc2)cc2cccnc12,.,.,25µM*,28%[12.7 µM],61%,3.2µM*,5.6µM*,5.6µM*,-27%,
O=C(CSc1ccccc1)NCCc1ccccc1,0,-7%,-1%,-3%,32%,-5%[57.1 µM],.,.,.,
Oc1ccc(CNc2cccc(C(F)(F)F)c2)c2cccnc12,.,.,.,1.4µM*,.,22µM*,7.9µM*,7.9µM*,-36%,
CC(C)OCCCNC(=O)CN1C(=O)c2ccccc2Sc2ncccc21,.,.,-4%,-5%[59 µM],35%,-1%,.,.,.,
Cc1ccc(Cn2c3ccccc3c3cnn(CC(=O)N4CCCCCC4)c(=O)c32)cc1,.,.,-16%,-10%[59 µM],24%,-18%,.,.,.,
CCOC(=O)CSc1nnc(CNc2ccc(Cl)cc2)n1Cc1ccccc1,-5,-5%,-25%,-14%[59 µM],14%,8%,.,.,.,
Cc1ccc(Cl)cc1NC(=O)C1CCCN(S(=O)(=O)c2c(C)noc2/C=C/N(C)C)C1 (configuration not stated),.,.,-28%,?,25%,?,.,.,.,
CCC(=O)NC(c1ccc(F)cc1)c1cc(Cl)c2cccnc2c1O (configuration not stated),.,.,-12%,.,.,.,16µM*,16µM*,-18%,
CCC(=O)NC(c1ccc(C)s1)c1cc(Cl)c2cccnc2c1O (configuration not stated),.,.,-23%,.,.,.,-6%,10µM*,-9%,12-hLO 8HQ R1=3.5µM*
CCC(=O)NC(c1cccs1)c1cc([N+](=O)[O-])c2cccnc2c1O (configuration not stated),-19,-8%,79µM*,?,-8%,7.9µM*,14µM*,14µM*,-18%,12-hLO 8HQ R1=0.8µM*
NC(=O)c1ccc(O)c2ncccc12,.,.,13µM*,.,.,.,4.6µM*,4.6µM*,-9%,JMJD2E MS inh=90*
CCC(=O)NC(c1ccco1)c1cc(Cl)c2cccnc2c1O (configuration not stated),?,-5%,?,17%,2%,45µM*,6.3µM*,6.3µM*,-27%,12-hLO 8HQ R1=1µM*
Cc1ccc(NC2CCCN(C(=O)c3cn4cccc(C)c4n3)C2)cc1C (configuration not stated),2,7%,-18%,?,6%,-25%,.,.,.,
CC(=O)c1c(N2CCCC2)nc(=S)n(-c2ccccc2)c1C,.,-12%,-12%,-21%,17%,5%,.,.,.,
O=[N+]([O-])c1ccccc1NCc1ccc(O)c2ncccc12,.,.,?,.,.,.,4.5µM*,10µM*,-27%,JMJD2E MS inh=12*
Cn1c(CCC(=O)O)nc2cc(S(=O)(=O)N3CCCC3)ccc21,-3,8%,-14%,.,4%[57 µM],.,.,.,.,
Oc1c(CNc2ccccc2)cc(COCc2ccccc2)c2cccnc12,.,.,-17%,-36%[12.7 µM],21%,50µM*,11µM*,7.9µM*,-9%,
O=C(O)c1ccnc2c(O)cccc12,.,.,.,43%[12.7 µM],.,1.8µM*,1.4µM*,1.4µM*,.,JMJD2E MS inh=8.2*
O=C(O)c1ccccc1C(=O)NC1Cc2ccccc2C1,1,-12%,-14%,-21%,4%,-16%,.,.,.,
COc1cccc(CNC(=O)c2cc(-c3ccc(Cl)cc3)n[nH]2)c1,.,.,-11%,16%[59 µM],50%,1%,.,.,.,
CCOCCc1nnc(NC(=O)C(=O)c2cc(C)n(-c3ccc(C)cc3C)c2C)s1,.,.,?,-45%[59 µM],-2%,-33%,.,.,.,
O=S(=O)(NCc1ccccc1F)c1ccc(O)c2ncccc12,.,.,.,.,.,.,23µM*,18µM*,-36%,
O=C(Nc1ccccc1F)c1ccc(O)c2ncccc12,.,.,.,2%[12.7 µM],.,20µM*,29µM*,35µM*,.,JMJD2E MS inh=41*
Oc1ccc(Oc2ccccc2F)c2cccnc12,.,.,50µM*,.,.,.,8.9µM*,13µM*,-9%,JMJD2E MS inh=17*
SMILES,PI5P4Ka inh,PLK1 PBD inh,JMJD2A Tudor,G9a block,HP1b binding inh,BAZ2B inh,JMJD2E inh-1,JMJD2E inh-2,FDH counter,others
Cc1ccc(N2C(=O)CS(=O)(=O)C23C(=O)N(Cc2ccccc2C)c2ccccc23)cc1Cl (configuration not stated),.,.,-25%,?,3%,-2%[57.1 µM],.,.,.,
O=C(CCNS(=O)(=O)c1cccc(Cl)c1)OCC(=O)N1CCN(C(=O)c2ccco2)CC1,-23,-13%,?,2%[2.33 µM],6%,-9%,.,.,.,
Oc1ccc(CNc2cccnc2)c2cccnc12,.,.,22µM*,.,.,.,6.5µM*,13µM*,-18%,JMJD2E MS inh=26*
Nc1c(C(=O)NCCc2ccc(Cl)cc2)sc2ccc(S(=O)(=O)N3CCCCC3)cc12,.,.,.,-24%[59 µM],.,10%,.,.,.,
CN1CCN(C(=O)c2cccc(-c3cc(O)c4ncccc4c3)c2)CC1,.,.,50µM*,-3%[12.7 µM],51%,13µM*,16µM*,16µM*,-18%,
C=CCNc1nc(C(=O)OCC(=O)Nc2ccccc2C(F)(F)F)cs1,6,-3%,-4%,24%[12.7 µM],17%,?,.,.,.,
CCC(=O)N1CCc2cc(S(=O)(=O)NC(C(=O)Nc3cc(OC)cc(OC)c3)C(C)C)ccc21 (configuration not stated),.,.,-22%,6%[59 µM],45%,.,.,.,.,
